Reference: ChEMBL document CHEMBL3988442, “University of Dundee, Small-Polar-MMV Screening Library” (2021)

Tests used:
[1] = target: T1, Aspartate--tRNA(Asp/Asn) ligase (Mycobacterium tuberculosis (strain ATCC 25618 / H37Rv)) (UniProt P9WFW3); test: Assay for Asp RNA synthetase-1 from Mycobacterium tuberculosis; format: functional; design: scale not given: direction of the effect not stated beside the values; conditions: 30 µM; also: in the data most compounds retested in dose-response had high values
T1 sequence (whole entry): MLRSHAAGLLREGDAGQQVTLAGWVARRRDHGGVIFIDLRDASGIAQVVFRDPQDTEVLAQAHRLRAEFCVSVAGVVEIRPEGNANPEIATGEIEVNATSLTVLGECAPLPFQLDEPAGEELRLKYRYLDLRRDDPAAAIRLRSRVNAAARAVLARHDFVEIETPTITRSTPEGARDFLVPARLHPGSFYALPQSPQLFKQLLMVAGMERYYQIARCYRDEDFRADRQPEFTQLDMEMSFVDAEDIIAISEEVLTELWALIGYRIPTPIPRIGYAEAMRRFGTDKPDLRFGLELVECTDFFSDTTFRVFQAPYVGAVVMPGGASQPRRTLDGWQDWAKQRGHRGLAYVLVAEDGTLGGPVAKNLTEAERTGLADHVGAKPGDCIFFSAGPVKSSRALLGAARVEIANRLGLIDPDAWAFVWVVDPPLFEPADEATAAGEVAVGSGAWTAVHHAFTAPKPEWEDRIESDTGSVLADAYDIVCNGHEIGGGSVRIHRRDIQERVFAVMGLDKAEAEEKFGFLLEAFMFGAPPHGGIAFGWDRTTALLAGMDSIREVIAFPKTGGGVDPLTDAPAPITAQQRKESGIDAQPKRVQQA

[2] = target: Shiga toxin 2 (Escherichia coli O157:H7) (UniProt P09385+P09386); test: E. coli 0.157:H7 Shiga Toxin SOP - stx2 screening assay; format: functional; design: scale not given: direction of the effect not stated beside the values; conditions: 30 µM

Row | Structure (SMILES) | Percent Effect [1] [%] | Percent Effect [2] [%]
1 | O=C1CC(c2ccccc2)c2c(n3ccsc3nc2=O)N1 (stereo unspecified) | -1.74 | -13.6
2 | CC(NC(=O)c1cc(Br)c2c(c1)OCCO2)C(N)=O (stereo unspecified) | -2.13 | -4.92
3 | O=C1COc2c(cccc2C(=O)N2CCCCC2Cn2cccn2)N1 (stereo unspecified) | -0.721 | 27.1
4 | O=C(CCc1cscn1)NS(=O)(=O)c1ccc2ccccc2c1 | -3.43 | 11.4
5 | Cc1cnn(CC(C)NCc2ccc(OCc3ccncc3)cc2)c1 (stereo unspecified) | -0.0437 | -25.9
6 | CCn1cc(CN2CCCn3nc(CCC(=O)NCCO)cc3C2)cn1 | 0.624 | -51
7 | N#Cc1ccc(CNCC2CCN(CCO)CC2)cc1 | 5.92 | -29.9
8 | O=C(NCCn1ccc(-c2ccccn2)n1)c1ccncc1 | -6.73 | -58.6
9 | COC(=O)C1CCN(c2cncc(-n3nc(C)cc3C)n2)CC1 | 8.26 | -51.5
10 | CC(Cc1ccco1)NC(=O)Nc1ccc(N2CCOCC2)nc1 (stereo unspecified) | -3.59 | 15
11 | O=C(CC1CC1)NCc1cc(=O)n2c(n1)CN(Cc1ccoc1)CCC2 | -2.64 | -17
12 | CC(C)Cc1ccc(S(=O)(=O)Nc2ccc(=O)n(C)c2)cc1 | 30.2 | -23.8
13 | O=C(Cn1cc(I)cn1)N1CCCC1 | -4.62 | -0.574
14 | Cc1nc(CN2CCCC(N(C)Cc3cscn3)C2)no1 (stereo unspecified) | 4.73 | -14.1
15 | Cc1nccn1C1CCCN(C(=O)c2ccc3c(c2)COC3)C1 (stereo unspecified) | -1.72 | -16.7
16 | CN(CCCOc1ccccc1)C(=O)CN1CCc2cncnc2C1 | 5.73 | 9.42
17 | Cc1ccc(N2CCCN(C(=O)c3c(C)oc(C)c3C)CC2)nn1 | 1.16 | -1.2
18 | COCC1c2nnn(CC3CC3)c2CCN1C(=O)c1ccnnc1 (stereo unspecified) | -4.7 | -8.58
